Experimental data reported in PubChem BioAssay (EPA / NIEHS).
Inconclusive results are not listed. Active and inactive are the calls of the source. Rule for the calls: active = hit-call score of the fitted dose curve at least 0.9, where 1 is the maximum; inconclusive = response in the unintended direction; inactive = score below 0.9.

Read-out: sulfotransferase (SULT2A), SULT2A1 (gene 6822)
Assay: CLD_SULT2A_48hr: CellzDirect (CLD) Gene Expression Assay for sulfotransferase (SULT2A) at 48 hours (AID 2283710);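 note: hits raise SULT2A1 transcript above the 0.2% DMSO vehicle baseline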
Method: CLD_48hr is a cell-based, multiplexed-readout assay that uses hepatocyte, a human liver primary cell, with measurements taken at 48 hours after chemical dosing in a 96-well plate.CLD_SULT2A_48hr is one of 16 assay component(s) measured or calculated from the CLD_48hr assay. It is designed to make measurements of mRNA induction, a form of inducible reporter, as detected with chemiluminescence signals by Quantitative Nuclease Protection Assay (qNPA) technology.Data from the assay component CLD_SULT2A_48hr was analyzed at the endpoint, CLD_SULT2A_48hr, in the positive analysis fitting direction relative to DMSO as the negative control and baseline of activity. Using a type of inducible reporter, gain-of-signal activity can be used to understand changes in the reporter gene as they relate to the gene SULT2A1. Furthermore, this assay endpoint can be referred to as a primary readout. To generalize the intended target to other relatable targets, this assay endpoint is annotated to the transferase intended target family, where subfamily is sulfotransferase.
Human hepatocyte cultures were treated daily for two consecutive days with fresh dosing solutions containing appropriate concentrations of the 320 ToxCast chemicals (chemical identities were blinded to CellzDirect and other ToxCast collaborators), vehicle control (0.2% DMSO), and positive control inducers as summarized in Table 1. Due to the large number of treatment groups and chemicals examined, the ToxCast chemicals were divided into two groups (spanning two independent cultures of hepatocytes from separate donor preparations (Hu778: ToxCast plates 1 and 2; Hu776: ToxCast plates 3 and 4). Each preparation of human hepatocyte cultures was treated with respective vehicle control, medium only control, set of six positive controls/reference chemicals for the five hepatic receptor pathways, and a subset of eight of the ToxCast chemicals (indoxacarb, pyrithiobac-sodium, norflurazon, cyhalofop-butyl, methomyl, thiram, acetochlor, and propiconazole). These replicate data, coupled with internal replicates designed within the blinded ToxCast chemical library, provided additional data to evaluate interindividual differences between hepatocyte preparations and their potential impact on chemical profiles.Cell morphology and integrity were evaluated using phase-contrast microscopy as an indicator of hepatocyte cell health (Tyson & Green, 1987). Cultures for each treatment group (i.e., media, vehicle [0.2% DMSO], positive control inducers [multiple concentrations], and the ToxCast chemicals [multiple concentrations]) were observed and cell morphology was assessed relative to vehicle control cultures at each harvest time point (0, 6, 24, or 48 h). […] Images were evaluated at the conclusion of the study to assess changes in cell integrity and account for the effects of chemical exposure on uncharacteristic changes in concentration-dependent gene expression profiles. The results from these determinations of apparent cytotoxicity were annotated (yes/no) alongside the corresponding qNPA data for reference.At the conclusion of each treatment period, hepatocyte cultures (96-well) were washed with 1 volume of HBSS, lysed by addition of 25 ul ArrayPlate lysis buffer (HTG, Tucson, AZ), and 70 ul/well of Denaturation Oil, denatured by incubation at 95C for 10 min, and frozen at approximately -70C until analysis by nuclease protection assay (qNPA) (Roberts et al., 2007). For qNPA analysis, cell lysates were thawed at 50C for approximately 30 min, qNPA probes were added, and samples were incubated at 95C for 10 min to begin the detection process by denaturing the target RNA, dissociating the duplexes and secondary structure hybridization. At the conclusion of the hybridization period, S1 nuclease reagent was added to each sample to digest all nonprotected nucleotides at 50C for 60-90 min. […]

Compound | outcome | AC50
O=C(O)c1nc(Cl)ccc1Cl | inactive | –
N#CC(CCc1ccc(Cl)cc1)(Cn1cncn1)c1ccccc1 (stereo not given) | – | 20 µM (active)
Fc1ccc(Oc2ccnc3cc(Cl)cc(Cl)c23)cc1 | inactive | –
COc1nc(NC(C)C)nc(NC(C)C)n1 | inactive | –
COC(=O)C=C(C)OP(=O)(OC)OC | inactive | –
CCCN(CCC)c1c([N+](=O)[O-])cc(S(N)(=O)=O)cc1[N+](=O)[O-] | – | 6.29 µM (active)
COc1ccc(C(c2ccc(OC)cc2)C(Cl)(Cl)Cl)cc1 | inactive | –
Oc1ccccc1-c1ccccc1 | inactive | –
CCOP(=S)(OCC)SCn1c(=O)oc2cc(Cl)ccc21 | inactive | –
CCOc1cc(Oc2ccc(C(F)(F)F)cc2Cl)ccc1[N+](=O)[O-] | inactive | –
CC1COC(Cn2cncn2)(c2ccc(Oc3ccc(Cl)cc3)cc2Cl)O1 (stereo not given) | inactive | –
CCON=C(CC)C1=C(O)CC(c2c(C)cc(C)cc2C)CC1=O (stereo not given) | inactive | –
OC(c1ccc(Cl)cc1)(c1cncnc1)c1ccccc1Cl (stereo not given) | inactive | –
COc1nc(C)nc(NC(=O)NS(=O)(=O)c2ccccc2CCC(F)(F)F)n1 | inactive | –
COC(=O)N(OC)c1ccccc1COc1ccn(-c2ccc(Cl)cc2)n1 | – | 9.28 µM (active)
CCCCC(CC)COC(=O)c1ccccc1C(=O)OCC(CC)CCCC (stereo not given) | inactive | –
C=CCC1=C(C)[C@@H](OC(=O)[C@@H]2[C@@H](C=C(C)C)C2(C)C)CC1=O | inactive | –
COc1cnc(OC)n2nc(NS(=O)(=O)c3c(OCC(F)F)cccc3C(F)(F)F)nc12 | inactive | –
C=CC1(C)OC(=O)N(c2cc(Cl)cc(Cl)c2)C1=O (stereo not given) | inactive | –
O=C(Nc1ccccc1)Nc1ccnc(Cl)c1 | inactive | –

Compound | outcome | AC50
CS/C(C)=N/OC(=O)N(C)SN(C)C(=O)O/N=C(\C)SC | inactive | –
CC(C)(C)c1ccc(CSc2cnn(C(C)(C)C)c(=O)c2Cl)cc1 | inactive | –
CCc1nn(C)c(C(=O)NCc2ccc(C(C)(C)C)cc2)c1Cl | – | 20 µM (active)
CCCCOC(=O)c1ccccc1C(=O)OCCCC | inactive | –
Cc1c(F)c(F)c(COC(=O)C2C(/C=C(\Cl)C(F)(F)F)C2(C)C)c(F)c1F (stereo not given) | inactive | –
CC(C)Oc1cc(-n2nc(C(C)(C)C)oc2=O)c(Cl)cc1Cl | – | 2.92 µM (active)
CON(C)C(=O)Nc1ccc(Cl)c(Cl)c1 | inactive | –
N#Cc1nn(-c2c(Cl)cc(C(F)(F)F)cc2Cl)c(N)c1S(=O)C(F)(F)F (stereo not given) | inactive | –
CCCC1COC(Cn2cncn2)(c2ccc(Cl)cc2Cl)O1 (stereo not given) | inactive | –
COC(=O)C(C)Oc1ccc(Oc2ccc(Cl)cc2Cl)cc1 (stereo not given) | inactive | –
CCNc1nc(Cl)nc(NC(C)C)n1 | inactive | –
COP(N)(=O)SC (stereo not given) | inactive | –
CCOC(=O)CC(SP(=S)(OC)OC)C(=O)OCC (stereo not given) | inactive | –
CCNc1nc(Cl)nc(NCC)n1 | inactive | –
C#CCOS(=O)OC1CCCCC1Oc1ccc(C(C)(C)C)cc1 (stereo not given) | inactive | –
N#Cc1cc(Br)c(O)c(Br)c1 | inactive | –
COC(=O)c1ccccc1C(=O)OC | inactive | –
C=CCC1=C(C)C(OC(=O)C2C(C=C(C)C)C2(C)C)CC1=O (stereo not given) | inactive | –
CC(Oc1ccc(Cl)cc1Cl)C(=O)O (stereo not given) | inactive | –
CC(C)C1(C)N=C(c2nc3ccccc3cc2C(=O)O)NC1=O (stereo not given) | inactive | –
